Experimental findings from PubChem BioAssay (NCATS) are described below.

The structures appear in SMILES notation. Records with an inconclusive call do not appear. The source made the active and inactive calls. The call rests on the fitted dose curve; in most records, active means well fitted cell-killing curve with a large enough effect; inconclusive means small, poorly fitted or top-dose-only effect, or effect the other way; inactive means no such curve, though single readings can be large or run the other way.
Potency means the concentration at half of the fitted maximal effect.

A short description of this assay: Quantitative highthroughput screen to assess conditional lethalithy of SEM cells grown in RPMI1640 with dialyzed fetal bovine serum (RPMI+ds) (AID 1963884). Further: nearly all actives have a fitted effect of over 35% in size. Particulars: SEM B-ALL cells, RPMI+dialyzed FBS, CellTiter-Glo viability, 48 h; series mostly up to 45.8 µM; viability: at the top concentration. The text has this: Assay Provider: Jason Cantor Ph.D.
Department of Biochemistry
University of Wisconsin-Madison, Madison, WI, USA
Chemical screening studies have identified drug sensitivities across hundreds of cancer cell lines but most putative therapeutics fail to translate. Discovery and development of drug candidates in models that more accurately reflect nutrient levels in human blood is a major challenge. Here we performed high-throughput screens in conventional versus Human Plasma-Like Medium (HPLM) to identify compounds that were "missed" when screening using the artificial culture condition. Sets of conditional anticancer compounds spanned phases of clinical development and included non-oncology drugs were assessed. […] We also traced conditional phenotypes for several chemotherapeutics to availability of HPLM-specific metabolites and confirmed others for compounds whose reported targets are encoded by nonessential genes. Our findings establish generalizable strategies for exploiting conditional lethality in HPLM to reveal therapeutic candidates and mechanisms of action in cancer cells.
Described herein are the results of each viability screens against three cell lines: NOMO1 (an acute myeloid leukemia cell line); P12-Ichikawa (a T-cell acute lymphoblastic leukemia); and SEM (a B-cell ALL). Each assay was screened using 3 different cell culture media: homemade human plasma-Like medium with 10% dialyzed fetal bovine serum (HPLM+ds); RPMI1640 with 10% untreated FBS and 5mM glucose (RPMI+s); and RPMI1640 with 10% dialyzed fetal bovine serum and 5 mM glucose (RPMI+ds).
PROTOCOL TABLE (as described by Inglese J, Shamu CE and Guy RK. 2007)
SEQUENCE No. (e.g., 1, 2, 3, etc.); […] (e.g., Cells, Incubation, Reagent, etc.); VALUE and DESCRIPTION.
1; Cells; 5 uL; white, solid bottom 1536-well Greiner assay plate.
2; Compounds; 23 nL; Kalypsis pin tool (Wako USA) equipped with a 1536-well pin head to transfer to the assay plates.
3; Incubation; 48 hours; 37C incubation.
4; Reagent; 3 uL; CellTiter Glo (Promega).
5; Incubation; 5 min, room temperature
6; Detection; Luminescence, Viewlux PerkinElmer.
NOTES (numbers refer to Sequence numbers above)
1. Briefly, 5 ul of cell reagent was dispensed using a Multidrop Combi Dispenser. The NOMO1 and SEM cells were plated at 500 cells/well and the P12-Ichikawa line at 1000 cells/well.
2. After seeding the cells, 23 nL of MIPE 4.1 library compounds (in DMSO) were added to each plate using a Kalypsys 1536 Pintool dispenser. Bortezomib at final concentration of […] and DMSO were added to each plate as positive and negative controls respectively. For each screen, MIPE 4.1 compounds were added over an eleven-point concentration range […] in 3-fold dilutions.
3. Each plate was covered with a stainless steel gasketed lid to prevent evaporation and incubated for 48 hour at 37C, 95% relative humidity, and 5% CO2.
4-5. Three microliter CellTilter-GloTM luminescent substrate mix (Promega) reagent was added to the assay plate and incubated at room temperature for 5 min.
6. The luminescence signal was measured using a ViewLux (PerkinElmer) multiplate reader with a 2 second exposure time per plate. Data for each compound were normalized as percent viability such that measurements for DMSO and the empty well controls in each plate were defined as 100% and 0%, respectively.
Take `O=c1[nH]c2ccccc2n1CCCN1CCC(n2c(=O)[nH]c3cc(Cl)ccc32)CC1`: the “viability” value was 86.9% (inactive).

On to `O=C(O)c1nn(Cc2ccc(Cl)cc2Cl)c2ccccc12`, for which the “viability” value was 71% (inactive). Turning to `CC1=C(O)C(=O)C=C2C1=CC=C1[C@@]2(C)CC[C@@]2(C)[C@@H]3C[C@](C)(C(=O)O)CC[C@]3(C)CC[C@]12C`, the Potency is 1870 nM (active). In the case of `C[C@]12Cc3cn[nH]c3C[C@@H]1CC[C@@H]1[C@H]2CC[C@@]2(C)[C@H]1CC[C@]2(C)O`, the “viability” value is 92.9% (inactive).

Turning to `CN1C(=O)COc2c(C(=O)NC3CN4CCC3CC4)cc(Cl)cc21` (stereo not given), the “viability” value is 128% (inactive). The same measure, in the same setting: as for `O=C(Oc1ccc([N+](=O)[O-])cc1)N1CCN(Cc2cccc(Oc3ccccc3)c2)CC1`, the figure is 101% (inactive).

As to `Cc1cc(SCc2sc(-c3ccc(C(F)(F)F)c(F)c3)nc2C)ccc1OCC(=O)O`, the “viability” value was 97.3% (inactive).

For the molecule `CCOC(=O)c1cncn1[C@H](C)c1ccccc1`, the “viability” value is 95.2% (inactive). Consider `C#C[C@]1(O)C=C[C@@H]2[C@@H]3CCC4=CC(=O)CC[C@@H]4[C@H]3CC[C@@]21CC`, for which the “viability” value is 96.4% (inactive). On the same count and under the same terms, as for `COc1cc(OC)c(OC)cc1C=O`, the figure is 93.2% (inactive). For the molecule `CCNC(=O)C[C@@H]1N=C(c2ccc(Cl)cc2)c2cc(OC)ccc2-n2c(C)nnc21`, the Potency was 1050 nM (active). As to `C[C@@H]1CC[C@H]2[C@@H](C)C(=O)O[C@@H]3O[C@@]4(C)CC[C@H]1[C@]32OO4`, the “viability” value is 106% (inactive). Turning to `CC(C)N[C@@H]1CCn2c(=O)[nH]c3cccc(c32)[C@@H]1O`, the “viability” value was 96.3% (inactive).

Consider `O=c1cccc2n1CC1CNC[C@H]2C1`, for which the “viability” value is 97.5% (inactive).

`NCC1(CC(=O)O)CCCCC1`: the “viability” value is 87.5% (inactive). Turning to `O=c1[nH]c2ccc(Cl)cc2c(N[C@@H]2CN3CCC2CC3)c1-c1nc2ccccc2[nH]1`, the Potency was 66.2 nM (active). Take `C[C@]12CC[C@H]3[C@@H](CCC4=CC(=O)CC[C@@]43C)[C@H]1CC[C@H]2O`: the “viability” value is 113% (inactive). On to `Cc1sc2c(c1C)C(c1ccc(Cl)cc1)=N[C@@H](CC(=O)OC(C)(C)C)c1nnc(C)n1-2`, for which the Potency is 209 nM (active).

With `NC1=NC(=O)N2CC12` (stereo not given), the Potency is 2960 nM (active).

For `CC(=CCCC1=CCC(C2=CC(=O)OC2O)OC1O)CCC1=C(C)CCCC1(C)C` (stereo not given), the “viability” value was 106% (inactive). For `CC(C)c1cccc(C(C)C)c1O`, the “viability” value was 92.7% (inactive). Take `C[C@]12CC[C@H]3[C@@H](CC[C@@]45O[C@H]4C(O)=C(C#N)C[C@]35C)[C@H]1CC[C@H]2O`: the Potency was 16600 nM (active). On the same count and under the same terms, as for `C[C@@H]1O[C@@H](O[C@@H]2C=C3CC[C@@H]4[C@@H](CC[C@]5(C)[C@H](c6ccc(=O)oc6)CC[C@@]45O)[C@@]3(C)CC2)[C@H](O)[C@H](O)[C@H]1O`, the figure is 37.2 nM (active). For `C[C@@]12OC(=O)[C@]1([C@@H](O)[C@@H]1C=CCCC1)NC(=O)[C@H]2CCCl`, the Potency was 46.9 nM (active).

Regarding `O=P1(N(CCCl)CCCl)NCCCO1` (stereo not given), the Potency was 9350 nM (active).

In the case of `C[C@]12CC[C@@H]3[C@@H](CCC4=CC(=O)CC[C@@H]43)[C@@H]1CC[C@@H]2OC(=O)CCc1ccccc1`, the “viability” value was 91.8% (inactive). As to `CC[C@H]1C=CC=CC[C@@H](C)[C@H](O)[C@@](C)(O)C(=O)[C@@H](C)[C@H](O)[C@@H](C)C(=O)[C@@H](C)[C@H](O)[C@@H](C)C=CC(=O)O[C@@H]2[C@@H](C)[C@H](CC1)O[C@]1(CC[C@H](C)[C@H](C[C@@H](C)O)O1)[C@H]2C`, the Potency is 4690 nM (active).

For `Cc1ncc(OC[C@@]2(c3cccc(F)c3)C[C@H]2C(=O)Nc2ccc(F)cn2)c(C)n1`, the “viability” value was 76% (inactive).

On to `COC[C@@H](NC(C)=O)C(=O)NCc1ccccc1`, for which the “viability” value was 88.8% (inactive). Regarding `C[C@@H]1C[C@@H]([C@H](O)CC2CC(=O)NC(=O)C2)C(=O)[C@@H](C)C1`, the Potency is 590 nM (active).

Take `COC1=C[C@@H]2[C@@H]3Cc4ccc(OC)c(O)c4[C@]2(CCN3C)CC1=O`: the “viability” value was 89.8% (inactive). With `CN(C)[C@@H]1C(=O)C(C(N)=O)=C(O)[C@@]2(O)C(=O)C3=C(O)c4c(O)cccc4[C@@](C)(O)[C@H]3[C@H](O)[C@@H]12`, the “viability” value is 113% (inactive). As for `COC(=O)[C@@H](N)CCCN=C(N)N[N+](=O)[O-]`, the “viability” value is 105% (inactive). For the molecule `CC1(N2CCC(n3c([C@@H]4CCCNC4)nc4ccccc43)CC2)CCCCCCC1`, the “viability” value was 79.4% (inactive). In the case of `CC(C)(O)C=CC(=O)[C@](C)(O)[C@H]1[C@H](O)C[C@]2(C)[C@@H]3CC=C4[C@@H](C=C(O)C(=O)C4(C)C)[C@]3(C)C(=O)C[C@@]12C`, the Potency was 66.2 nM (active). For the molecule `CN(C)[C@@H]1C(=O)C(C(N)=O)=C(O)[C@@]2(O)C(=O)C3=C(O)c4c(O)cccc4[C@@](C)(O)[C@H]3C[C@@H]12`, the “viability” value was 99.5% (inactive). On the same count and under the same terms, as for `O=S(=O)(F)Cc1ccccc1`, the figure is 78.5% (inactive). In the case of `C[C@@H]1[C@@H](CC(C[C@H]2O[C@@H]3O[C@]4(C)CC[C@@H]5[C@H](C)CC[C@@H]([C@H]2C)[C@@]35OO4)C[S+](=O)([O-])c2ccc(COC(=O)N(C)C)cc2)O[C@@H]2O[C@]3(C)CC[C@H]4[C@H](C)CC[C@@H]1[C@@]24OO3` (stereo not given in full), the Potency was 418 nM (active). Turning to `O=P1(NCCCl)OCCCN1CCCl` (stereo not given), the Potency is 20900 nM (active). For `CCN1CCN(C(=O)Cc2ccc(Nc3ncc(F)c(Nc4ccc(C(=O)Nc5ccccc5Cl)cc4)n3)cc2)CC1`, the Potency is 4690 nM (active).

As a reminder, the viability is a read-out of living cells in per cent, often relative to untreated cells.
